This excerpt belongs to a sample that is enriched for hits.
DUX4 inh = DUX4-mediated transcription inhibition. 293T-iDUX4 ZSCAN4-Gaussia luciferase reporter, 24 h; hits give low values. activity change, negative = inhibition, % (no concentration beside the values). 37,000 compounds, 0.8% hits. AID 1224904;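 active = mean inhibition of at least 10% in the main channel, exceeding the control channel by a set limit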;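 also: 0% = median of neutral control wells and -100% = median of positive control wells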
Starred values were filed as active, the others as inactive; ! = repeats disagree.

SMILES	DUX4 inh
C[C@@H]1CCCCO[C@H](CN(C)C(=O)c2ccccc2)[C@@H](C)CN([C@@H](C)CO)C(=O)c2cc(NC(=O)C3CCCCC3)ccc2O1	-2
Cc1ccc(S(=O)(=O)N(C)C[C@H]2Oc3c(NC(=O)Nc4cccc5ccccc45)cccc3C(=O)N([C@H](C)CO)C[C@@H]2C)cc1	4
O=S(=O)(c1ccccc1F)N1CCCCN2[C@H](C1)[C@@H](c1ccc(-c3cncnc3)cc1)[C@@H]2CO	30
COc1cccc(CN2[C@@H](CO)[C@@H](c3ccccc3)C23CN(C(=O)C2CC2)C3)c1	-2
Cc1ccccc1-c1ccc([C@H]2[C@H]3CN(C(=O)Nc4cccc(F)c4)CCCCN3[C@H]2CO)cc1	-5
O=S(=O)(c1ccc(F)cc1)N1CCCCN2[C@H](CO)[C@H](c3ccc(C4=CCCCC4)cc3)[C@@H]2C1	-42*
Cc1ccccc1S(=O)(=O)N1CC[C@H]2[C@@H](CO)N(C)c3ccc(Br)cc3[C@H]21	-3
COc1cccc(CN2CC3(C2)[C@H](c2ccccc2)[C@@H](CO)N3Cc2ccccc2OC)c1	-36*
CC(C)NC(=O)N1CCCCN2[C@H](C1)[C@@H](c1ccc(C#Cc3ccccc3F)cc1)[C@@H]2CO	-47*
Cc1cccc(-c2ccc([C@@H]3[C@H](CO)N4CCCCN(S(=O)(=O)c5ccccc5F)C[C@@H]34)cc2)c1	-5
C[C@H](CO)N1C[C@H](C)[C@@H](CN(C)Cc2ccc(C(=O)O)cc2)OCc2cnnn2CCCC1=O	7
O=C(CN1CCOCC1)N1CCCCN2[C@H](C1)[C@@H](c1ccc(/C=C/c3ccccc3)cc1)[C@@H]2CO	-7
O=C(CN1CCOCC1)N1CCCCN2[C@H](CO)[C@H](c3ccc(/C=C/c4ccccc4)cc3)[C@H]2C1	5
C[C@H]1CN([C@@H](C)CO)C(=O)CCCn2nncc2CO[C@@H]1CN(C)Cc1ccc(C(=O)O)cc1	0
CC(C)CC#Cc1ccc([C@@H]2[C@H]3CN(S(=O)(=O)Cc4ccccc4)CCCCN3[C@H]2CO)cc1	-2
c1cncc(-c2ccc(C3[C@@H]4CN(Cc5nccs5)C[C@H]3N4)cc2)c1 (stereo partly drawn)	-35*!
CC(C)CC#Cc1cnc2c(c1)C(=O)N([C@H](C)CO)C[C@H](C)[C@H](CN(C)Cc1cccc(F)c1)O2	0
O=C(C1CCC1)N1CC[C@@H]2[C@@H](CO)Nc3ccc(-c4cccc(F)c4)cc3[C@@H]21	11
CN(C)C(=O)C[C@H]1CC[C@@H]2[C@H](COc3ccc(NC(=O)Nc4cccc(Cl)c4)cc3C(=O)N2C)O1	-7
COc1ccc([C@H]2CC=CC[C@@H](C)Oc3ccccc3C(=O)N(C)[C@H](C)C(=O)N2)c(OC)c1 (mixture of isomers)	1
CCCC(=O)N1CC2(C1)CN(Cc1ccncc1)[C@H](CO)c1[nH]c3cc(OC)ccc3c12	10
COCC#Cc1ccc([C@@H]2[C@H]3CN(Cc4ccccc4F)CCCCN3[C@H]2CO)cc1	1
C[C@@H]1CN([C@@H](C)CO)C(=O)c2c(c3ccccc3n2C)-c2ccccc2CO[C@@H]1CN(C)S(=O)(=O)c1ccc(C#N)cc1	3
COc1ccc(C#Cc2ccc([C@H]3[C@H]4CN(Cc5ccccc5F)CCCCN4[C@H]3CO)cc2)cc1	-21*
COc1ccc(NC(=O)N2C[C@@H]3N[C@H](C2)C3c2ccc(-c3ccncc3)cc2)cc1 (stereo partly drawn)	8
SMILES	DUX4 inh
CCCNC(=O)N1CC2(C1)CN(Cc1ccc(F)cc1)[C@H](CO)c1[nH]c3cc(OC)ccc3c12	-8
O=C(c1ccc(F)cc1)N1C[C@@H]2N[C@H](C1)C2c1ccc(-c2cccnc2)cc1 (stereo partly drawn)	-8
COc1ccc2c3c([nH]c2c1)[C@H](CO)N(C(=O)Nc1ccc(F)cc1)CC31CCN(Cc2nccs2)CC1	-9
C[C@H](CO)N1C[C@H](C)[C@@H](CN(C)Cc2ccc(C(F)(F)F)cc2)OCc2cn(nn2)CCCC1=O	-3
C(=C\c1ccc(C2[C@@H]3CN(Cc4cccnc4)C[C@H]2N3)cc1)/c1ccccc1 (stereo partly drawn)	-45*!
CCC(=O)N1CC2(C1)[C@H](c1ccccc1)[C@@H](CO)N2Cc1ccccc1F	3
CN(C)C(=O)c1ccc(-c2ccc(C3[C@@H]4CN(Cc5cncnc5)C[C@H]3N4)cc2)cc1 (stereo partly drawn)	17
O=C(CC(F)(F)F)N1C[C@@H]2[C@H](c3ccccc31)[C@H](CO)N2C(=O)C1CCOCC1	2
N#Cc1cccc(-c2ccc(C3[C@@H]4CN(S(=O)(=O)c5ccccc5F)C[C@H]3N4)cc2)c1 (stereo partly drawn)	-54*!
Cn1cnc(S(=O)(=O)N2CCCCN3[C@H](CO)[C@H](c4ccc(-c5cccc(F)c5)cc4)[C@H]3C2)c1	1
C/C=C/c1ccc([C@@H]2[C@H](CO)N(Cc3cncnc3)C23CN(C(=O)CC)C3)cc1	0
O=S(=O)(c1ccccc1F)N1C[C@@H]2N[C@H](C1)C2c1ccc(-c2ccncc2)cc1 (stereo partly drawn)	-4
O=C(C[C@@H]1C[C@H]2c3cc(NC(=O)Nc4ccc(C(F)(F)F)cc4)ccc3O[C@H]2[C@H](CO)O1)NCCc1ccccc1	-47*
O=C(c1ccncc1)N1C[C@@H]2N[C@H](C1)C2c1ccc(/C=C/c2ccccc2)cc1 (stereo partly drawn)	2
COc1ccc2c3c(n(C)c2c1)[C@@H](CO)NCC31CCN(S(=O)(=O)c2ccccc2)CC1	4
O=C(C1CC1)N1CCCCN2[C@H](C1)[C@@H](c1ccc(C#CC3CCCC3)cc1)[C@@H]2CO	-24*
CCC(=O)N1C[C@H](O)COC[C@H]2O[C@H](CC(=O)N3CCCCC3)CC[C@@H]21	9
CCCNC(=O)Nc1ccc2c(c1)C(=O)N(C)[C@@H]1CC[C@H](CC(=O)NCCCN(C)C)O[C@H]1CO2	-1
CCCN1[C@@H]2c3ccc(C4=CCCCC4)c(=O)n3C[C@@H]2[C@@H](CO)[C@@H]1C(=O)N(C)C	0
COCC#Cc1ccc([C@H]2[C@@H](CO)N3CCCCN(C(=O)Nc4cc(F)ccc4F)C[C@H]23)cc1	-23*
Cc1ccccc1S(=O)(=O)N(C)C[C@H]1OCc2cn(nn2)CCCC(=O)N([C@@H](C)CO)C[C@H]1C	2
Cc1ccccc1-c1ccc([C@@H]2[C@@H](CO)N3CCCCN(S(C)(=O)=O)C[C@H]23)cc1	3
COc1ccc(-c2ccc3c(c2)[C@H]2[C@H](CCN2Cc2ccncc2)[C@@H](CO)N3)cc1	7
O=C(C[C@H]1CC[C@H]2[C@@H](COC[C@@H](O)CN2C(=O)c2ccccc2)O1)NC1Cc2ccccc2C1	8
COCCNC(=O)[C@@H]1[C@@H](CO)[C@@H]2Cn3c(cccc3=O)[C@@H]2N1Cc1ccccc1OC	7
O=S(=O)(c1ccccc1)N1CCCCN2[C@H](C1)[C@H](c1ccc(C#CC3CCCC3)cc1)[C@@H]2CO	-26*
O=C1N[C@@H](c2ccccc2)COCc2cn(nn2)CC[C@H]1Cc1ccc(-c2ccccc2)cc1	2
